An excerpt weighted towards active compounds, which were near 2.9% of everything screened.
DRD3 agonist – D3 dopamine receptor (human) agonism; P35462; D3R DiscoveRx beta-arrestin cells, luminescence, 90 min; max activation, %; hit rate 0.58% among 410,000; in the data active = max activation above about 30%; also: 0% is about no effect
Target sequence (P35462 whole entry, looked up): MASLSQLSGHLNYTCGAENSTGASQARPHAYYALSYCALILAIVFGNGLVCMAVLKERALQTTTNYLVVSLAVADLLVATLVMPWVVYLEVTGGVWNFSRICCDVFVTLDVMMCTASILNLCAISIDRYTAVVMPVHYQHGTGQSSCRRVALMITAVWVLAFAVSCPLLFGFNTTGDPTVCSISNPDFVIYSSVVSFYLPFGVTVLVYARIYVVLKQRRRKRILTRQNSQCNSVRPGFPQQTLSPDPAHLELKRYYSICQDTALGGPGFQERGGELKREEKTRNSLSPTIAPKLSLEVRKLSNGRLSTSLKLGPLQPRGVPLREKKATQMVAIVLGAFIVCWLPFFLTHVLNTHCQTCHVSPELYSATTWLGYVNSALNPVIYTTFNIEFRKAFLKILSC
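Agonist-mode cell screen: cells plated at 1500/well and incubated overnight at 37 °C, then exposed to library compounds for 90 min at 37 °C. Detection reagent was added for 30–60 min at room temperature, and luminescence was read.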
a7 integrin act – integrin-mediated muscular dystrophy alleviation activation; Potency, µM (top dose mostly 38.3 µM), without a hit: top-dose activation, most hits filed as activators; hit rate 0.064% among 350,000; alpha7betagal myoblasts, beta-gal FDG fluorescence, 48 h; active = well fitted activation curve with a large enough effect; inconclusive = small, poorly fitted or top-dose-only effect; inactive = no such curve, though single readings can be large or run the other way;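 also: potency is read from the fitted curve at half-maximal effect; 100% = response of the positive control SU9516; nearly all actives have a fitted effect of over 60% in size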
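alpha7betagal+/- myoblasts (passage 13, 250/well) treated 48 h at 37C with compounds at 1:260 dilution of DMSO stock. Lysed, then beta-galactosidase activity read as FDG fluorescence (ex 480/em 540) after 30 min, with pre-read for autofluorescence.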
DRD3 antagonist – D3 dopamine receptor (human) antagonism. max response, negative = inhibition, %. D3R cells, DiscoveRx beta-arrestin luminescence, antagonist mode; active compounds read low. AID 652054. hit rate 2.5% among 360,000; in the data active = max response below about -50%; inconclusive = no clear call, values can overlap the other calls; also: % is scaled to controls: 0 for no effect and ±100 for the full control effect
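Cells expressing the human receptor were seeded at 1500 cells/well, incubated overnight at 37 degrees C in 5% CO2, then exposed to library compounds with dopamine controls for 90 minutes at 37 degrees C before luminescent detection.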
* hit, by the source's call.

How did Cc1cc2oc(=O)cc(CN3CCCCC3)c2cc1C(C)C do in these assays?
DRD3 agonist: 0.4; a7 integrin act: -25.6%; DRD3 antagonist: -78.0*

How did Cn1c2c(c3ccccc31)CCN=C2c1ccccc1 do in these assays?
DRD3 agonist: -14.1; a7 integrin act: -17.3%; DRD3 antagonist: -21.0

Results for Cc1ccc(-n2cc(CN(C)Cc3nccn3C)c(-c3ccc(F)cc3)n2)cc1 ?
DRD3 agonist: -1.8; a7 integrin act: -35.3%; DRD3 antagonist: 11.4

Results for COc1cccc(CC(=O)N2CCCC(CO)(Cc3ccc(F)cc3F)C2)c1 (stereo not given) ?
DRD3 agonist: -3.4; a7 integrin act: 13.1%; DRD3 antagonist: -1.0

Results for Cc1ccccc1-c1noc(-c2ccccc2C(=O)O)n1 ?
DRD3 agonist: 1.7; a7 integrin act: -13.1%; DRD3 antagonist: 6.6

What do the screens show for `CCCCn1c(N)c(N(C)C(=O)CCCn2c(=O)oc3ccccc32)c(=O)[nH]c1=O`?
DRD3 agonist: -5.1; a7 integrin act: 9.5%; DRD3 antagonist: 0.0

What do the screens show for `Cc1ccc(-c2csc(NCCn3c(-c4ccncc4)nc4ccccc43)n2)cc1`?
DRD3 agonist: 51.4*; a7 integrin act: 4.8%; DRD3 antagonist: 120.4

How did CCOC(=O)c1cnc2ccc(OCC)cc2c1N(C)Cc1ccccc1 do in these assays?
DRD3 agonist: 68.0*; a7 integrin act: -21.6%; DRD3 antagonist: 8.3

How did COc1ccc(Nc2nc3ccccc3nc2NS(=O)(=O)c2ccc(NC(C)=O)cc2)cc1 do in these assays?
DRD3 agonist: -3.3; a7 integrin act: 12.9%; DRD3 antagonist: inconclusive

What do the screens show for `CSc1ccc(CN2CCC2(C)C(=O)NC2CCN(Cc3ccccc3)CC2)cc1` (stereo not given)?
DRD3 agonist: -18.5; DRD3 antagonist: -110.7*

What do the screens show for `COc1cccc(CNC(=O)COc2cc3c(c4oc(=O)cc(C)c24)CCC(C)(C)O3)c1`?
DRD3 agonist: 7.2; a7 integrin act: -16.8%; DRD3 antagonist: -4.1

What do the screens show for `Cc1ccc(N=Cc2nc(-c3ccc(C)cc3)oc2O)cc1`?
DRD3 agonist: 2.3; a7 integrin act: 20.2%; DRD3 antagonist: 9.3

What do the screens show for `O=C(c1cccc(F)c1)N1CCN(Cc2c[nH]c3ccccc23)CC1`?
DRD3 agonist: -14.3; a7 integrin act: 0.9%; DRD3 antagonist: -7.6

How did O=C(NC1CCCN(CCc2ccccc2)C1)c1c[nH]c2ccccc12 (stereo not given) do in these assays?
DRD3 agonist: -17.2; a7 integrin act: -1.6%; DRD3 antagonist: -20.0

Results for Cc1nn(-c2ccccc2)c(Cl)c1/C=C(\C#N)C(=O)NC(C)C ?
DRD3 agonist: -5.5; a7 integrin act: -36.5%; DRD3 antagonist: 4.0

What do the screens show for `Cc1ccc2nc(CSc3nnc(NC(=O)c4cccc(Br)c4)s3)cc(=O)n2c1`?
DRD3 agonist: 1.5

What do the screens show for `Cc1ccccc1NC(=O)Cc1nc(COC(=O)CCc2ccccc2)cs1`?
DRD3 agonist: -6.8; a7 integrin act: 10.5%; DRD3 antagonist: 4.8

What do the screens show for `FC(F)(F)c1nc(Sc2ncccc2C(F)(F)F)n[nH]1`?
DRD3 agonist: -9.2; a7 integrin act: 9.9%; DRD3 antagonist: -2.3

Results for Cc1cc(C)cc(C(=O)Nc2cccnc2Cl)c1 ?
DRD3 agonist: 1.7; a7 integrin act: 9.8%; DRD3 antagonist: 28.0

Results for C=CCc1ccc(OCCN2CCc3ccccc3C2)c(OC)c1 ?
DRD3 agonist: -16.1; a7 integrin act: -28.5%; DRD3 antagonist: -74.7*

How did Clc1cccc(N2CCN(CCCN3CCN(c4ccccc4)CC3)CC2)c1 do in these assays?
DRD3 agonist: -4.3; a7 integrin act: -59.1%; DRD3 antagonist: -78.6*

How did COc1ccc(Cl)cc1-c1nc(-c2ccc(NC(=O)c3ccncc3)cc2)no1 do in these assays?
DRD3 agonist: -2.2; a7 integrin act: -7.9%; DRD3 antagonist: 11.2

What do the screens show for `O=[N+]([O-])c1ccc(O)c(C=Nc2ccc3c(c2)OCCO3)c1`?
DRD3 agonist: 2.8; a7 integrin act: 0.1%; DRD3 antagonist: -14.4

Results for COC(=O)CCCC1=CC2=CC(=O)C(C)(OC(=O)c3cccs3)C(=O)C2=CN1CCc1c[nH]c2ccccc12 (stereo not given) ?
DRD3 agonist: 2.2; a7 integrin act: 14.9%; DRD3 antagonist: 0.9

Results for CCCCN(CC)CCNC(=O)c1cc2c(-c3ccccc3F)nn(C)c2s1 ?
DRD3 agonist: -15.0; a7 integrin act: -73.5%; DRD3 antagonist: -61.2*

Results for CCOc1ccc(NCc2cccn2-c2nnc(N3CCC(C(=O)NCc4ccc(C)cc4)CC3)s2)cc1 ?
DRD3 agonist: -5.5

How did COc1ccc(OC)c(NC(=O)c2nc(S(=O)(=O)Cc3ccccc3)ncc2Cl)c1 do in these assays?
DRD3 agonist: -37.5; a7 integrin act: -75.7%; DRD3 antagonist: -104.1*

How did CCCS(=O)(=O)NC(=O)C1(C)CCCN(C(=O)c2ccc3snnc3c2)C1 (stereo not given) do in these assays?
DRD3 agonist: 5.3; DRD3 antagonist: 4.8
